Potency and outcome data for 20 compounds are collected here from PubChem BioAssay (Tox21).

Experiment [1] is described as follows: qHTS assay to identify small molecule antagonists of the glucocorticoid receptor (GR) signaling pathway - cell viability counter screen (AID 720693). Also: nearly all actives have a fitted effect of over 55% in size. Also: potency is read from the fitted curve at half-maximal effect.
Experiment [2] can be described thus: qHTS assay for identifying genotoxic compounds that show differential cytotoxicity against isogenic chicken DT40 cell lines with known DNA damage response pathways - wild type cell line (AID 743012). Also: nearly all actives have a fitted effect of over 60% in size. Also: potency is read from the fitted curve at half-maximal effect. The essentials: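 Viability by ATP luminescence (CellTiter-Glo, 30 min RT) after 40 h compound treatment at 37 C/5% CO2, using 300 parental DNA repair-proficient DT40 cells per well.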

Experiment [3] in a line: qHTS assay for identifying genotoxic compounds that show differential cytotoxicity against isogenic chicken DT40 cell lines with known DNA damage response pathways - Rev3 mutant cell line (AID 743014). Also: nearly all actives have a fitted effect of over 55% in size. Also: potency is read from the fitted curve at half-maximal effect. A general note: In qHTS, concentration-response curves come from the screen itself.
Experiment [4] is described as follows: qHTS assay for identifying genotoxic compounds that show differential cytotoxicity against isogenic chicken DT40 cell lines with known DNA damage response pathways - Rad54/Ku70 mutant cell line (AID 743015). Also: nearly all actives have a fitted effect of over 60% in size. Also: potency is read from the fitted curve at half-maximal effect.
The nature of experiment [5]: qHTS assay to identify small molecule antagonists of the androgen receptor (AR) signaling pathway - cell viability counter screen (AID 743033; also: nearly all actives have a fitted effect of over 45% in size; also: potency is read from the fitted curve at half-maximal effect).
The target in experiment [6] is Androgen receptor (Homo sapiens) (UniProt P10275). Nature of the experiment: qHTS assay to identify small molecule antagonists of the androgen receptor (AR) signaling pathway (AID 743035; active = well fitted inhibition curve with a large enough effect in the signal ratio in the repeat runs, not every such curve was filed as active; the % refers to the signal ratio; also: potency is read from the fitted curve at half-maximal effect). The essentials: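 Antagonist mode: AR-bla HEK293 cells co-treated with test compounds and agonist R1881 for 16 h at 37C, 5% CO2. Beta-lactamase activity read as FRET fluorescence after 2 h room-temperature substrate loading.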
Chain of Androgen receptor (Homo sapiens) (P10275 whole entry, looked up): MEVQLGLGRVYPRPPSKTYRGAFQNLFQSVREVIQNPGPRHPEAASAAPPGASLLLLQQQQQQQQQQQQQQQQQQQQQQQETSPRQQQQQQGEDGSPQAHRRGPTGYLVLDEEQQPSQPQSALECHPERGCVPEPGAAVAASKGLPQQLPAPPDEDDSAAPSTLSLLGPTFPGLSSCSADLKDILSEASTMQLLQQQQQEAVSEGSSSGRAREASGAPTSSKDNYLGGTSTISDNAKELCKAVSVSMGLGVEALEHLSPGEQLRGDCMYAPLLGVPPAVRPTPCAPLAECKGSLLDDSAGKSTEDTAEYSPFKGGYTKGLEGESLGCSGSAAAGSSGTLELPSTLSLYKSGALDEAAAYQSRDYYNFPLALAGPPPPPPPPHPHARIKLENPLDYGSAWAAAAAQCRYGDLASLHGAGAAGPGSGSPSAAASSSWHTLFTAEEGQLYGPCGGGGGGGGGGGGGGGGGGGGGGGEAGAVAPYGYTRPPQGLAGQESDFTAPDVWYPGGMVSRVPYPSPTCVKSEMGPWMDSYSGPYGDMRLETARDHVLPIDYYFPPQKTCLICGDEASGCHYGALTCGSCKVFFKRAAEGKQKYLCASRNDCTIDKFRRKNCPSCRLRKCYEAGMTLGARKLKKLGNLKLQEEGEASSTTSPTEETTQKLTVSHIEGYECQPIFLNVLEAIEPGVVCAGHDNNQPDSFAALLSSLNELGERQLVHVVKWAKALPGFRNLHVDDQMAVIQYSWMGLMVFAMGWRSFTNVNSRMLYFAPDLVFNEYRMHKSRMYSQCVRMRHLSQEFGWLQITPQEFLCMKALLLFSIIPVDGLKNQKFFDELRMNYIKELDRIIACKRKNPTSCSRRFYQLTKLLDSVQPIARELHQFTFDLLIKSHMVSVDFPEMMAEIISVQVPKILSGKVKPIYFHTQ

Experiment [7] shares this target. The experiment can be described thus: qHTS assay to identify small molecule agonists of the androgen receptor (AR) signaling pathway using the MDA cell line (AID 743040; also: nearly all actives have a fitted effect of over 20% in size). The essentials:
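Luciferase agonist assay: 16 h compound exposure at 37C without CO2 in MDA-kb2 AR-luc cells, whose MMTV promoter responds to both AR and GR. Luminescence measured after 30 min room-temperature incubation with ONE-Glo.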

The nature of experiment [8]: qHTS assay to identify small molecule antagonists of the androgen receptor (AR) signaling pathway using the MDA cell line - cell viability counter screen (AID 743041; also: nearly all actives have a fitted effect of over 45% in size; also: potency is read from the fitted curve at half-maximal effect). The essentials:
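Viability read by CellTiter-Fluor fluorescence in the same wells as the antagonist screen, added after 15.5 h of a 16 h, 37C exposure. Human breast carcinoma MDA-kb2 AR-luc cells, compounds co-dosed with agonist R1881.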

Experiment [9] can be described thus: qHTS assay to identify small molecule antagonists of the thyroid receptor (TR) signaling pathway - cell viability counter screen (AID 743064). Also: nearly all actives have a fitted effect of over 50% in size. Also: potency is read from the fitted curve at half-maximal effect. The essentials: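 Counter screen for cytotoxicity: compound plus T3 (1 nM final) on GH3.TRE-Luc cells, 23.5 h at 37 °C, then fluorescence viability readout with CellTiter-Fluor.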
Experiment [10] addresses Androgen receptor (Homo sapiens) (UniProt P10275). Nature of the experiment: qHTS assay to identify small molecule agonists of the androgen receptor (AR) signaling pathway (AID 743036; active = well fitted activation curve with a large enough effect in the signal ratio in the repeat runs, with a control signal flat, not every such curve was filed as active; the % refers to the signal ratio). The essentials:
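In this Tox21 qHTS, 2,000 HEK293 AR-bla cells per well were incubated with compounds for 16 h at 37C and 5% CO2. Fluorescence intensity was recorded 2 h after adding LiveBLAzer B/G FRET substrate at room temperature.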

“And” between values parts separate entries of the source, which are not always exact repeats. Equal values may be shown once. Results filed as inconclusive are left out. A structure can be active in one record and inactive in another. The source made the active and inactive calls. Unless noted, calls follow the shape of the dose curve; as a rule, active = well fitted curve in the direction sought with a large enough effect in the repeat runs; inconclusive = weak or mixed curves; inactive = no such curve, though single readings can be large; an effect the other way counts as inactive or inconclusive.

Take `Nc1cc(Cl)c(-c2cc(Cl)c(N)cc2Cl)cc1Cl`: the Potency in experiment [1] is 54.9 µM (active) and 49 µM (active); in experiment [2], 5.44 µM (active) and 4.86 µM (active); in experiment [3] it was 2.43 µM (active) and 5.45 µM (active); in experiment [4], 2.73 µM (active) and 4.33 µM (active); in experiment [5], 43.6 µM (active) and 49 µM (active); in [6], 21.9 µM (active) and 17.4 µM (active). Besides, the Potency in [8] is 61100 nM (active); in experiment [9] it was 10.9 µM (active) and 8.63 µM (active). In addition, in experiment [7], the outcome was inactive.

On to `CCc1ccc(C(c2ccc(CC)cc2)C(Cl)Cl)cc1`, for which the Potency entry in experiment [1], in experiment [2], in experiment [3], in [4], in experiment [5] and in experiment [10] was “inactive” throughout. Moreover, the Potency entry in experiment [8] and in experiment [9] was “inactive” throughout. Also, the compound was classed as inactive in [7].

For the compound `Nc1nc2ccccc2[nH]1`, the Potency result in experiment [1], in experiment [2], in [3], in experiment [4], in experiment [5] and in [8] was “inactive” in each case. For the same compound, in experiment [9], the Potency entry was “inactive”.

In the case of `CC(C)(O)CCC(C)(C)O`, the Potency entry in experiment [1], in [2], in experiment [3], in [4], in [5] and in experiment [8] was “inactive” throughout. Besides, the Potency entry in [9] is “inactive”. Moreover, the outcome in experiment [7] was inactive.

Turning to `CC1COc2c(N3CCN(C)CC3)c(F)cc3c(=O)c(C(=O)O)cn1c23` (configuration not stated), the Potency entry in experiment [1], in [2], in experiment [3], in experiment [4], in experiment [5] and in [8] was “inactive” in each case.

Take `Oc1ccc(Cl)cc1Cc1cc(Cl)ccc1O`: the Potency is 39.6 µM (active) and 34.7 µM (active) in experiment [1]; 23.7 µM (active) and 39.3 µM (active) and 21.7 µM (active) in experiment [2]; 16.8 µM (active) and 31.2 µM (active) and 10.9 µM (active) in experiment [3]; 16.8 µM (active) and 31.2 µM (active) and 12.2 µM (active) in [4]; 19.8 µM (active) and 11 µM (active) in [5]; 18.8 µM (active) and 15.6 µM (active) and 27.3 µM (active) in experiment [9]. Besides, the Potency result in [10] and in [8] was “inactive” each time. For the same compound, the compound was classed as inactive in experiment [7].

Turning to `CCC[C@H](N[C@@H](C)C(=O)N1[C@H](C(=O)O)C[C@@H]2CCCC[C@@H]21)C(=O)OCC`, the Potency result in experiment [1], in experiment [2], in experiment [3], in [4] and in experiment [5] was “inactive” each time.

Consider `COc1nc(C)nc(Cl)c1NC1=NCCN1`, for which the Potency result in experiment [1], in experiment [2], in experiment [3], in experiment [4], in [5] and in experiment [8] was “inactive” each time. In addition, the Potency entry in [9] was “inactive”.

On to `O`, for which the Potency result in [1], in experiment [4], in experiment [5], in experiment [8] and in [9] was “inactive” in each case. In addition, the Potency result in experiment [2] is “inactive and 13.9 µM (active)”; in [3], “inactive and 9.81 µM (active)”.

On to `CC(C)(C)c1ccccc1`, for which the Potency result in experiment [1], in experiment [2], in experiment [3], in experiment [4], in experiment [5] and in experiment [8] was “inactive” throughout. Also, the Potency result in experiment [9] is “inactive”.

`Cc1scc2c1N(C(=O)CN1CCN(C)CC1)c1ccccc1NC2=O`: the Potency result in experiment [1], in [2], in experiment [3], in experiment [4], in experiment [5] and in experiment [8] was “inactive” in each case. For the same compound, the Potency entry in experiment [9] is “inactive”.

On to `CN(C)c1ccc(C(=C2C=CC(=[N+](C)C)C=C2)c2ccccc2)cc1`, for which the Potency in experiment [1] was 195 nM (active); in [2] it was 1.06 µM (active) and 13.7 nM (active); in experiment [3], 1.19 µM (active) and 7.7 nM (active); in experiment [4] it was 1.5 µM (active) and 10.9 nM (active); in experiment [5] it was 155 nM (active); in experiment [9], 7.5 µM (active) and 68.6 nM (active).

On to `NC(N)=Nc1nc(CSCC/C(N)=N/S(N)(=O)=O)cs1`, for which the Potency result in experiment [1], in experiment [2], in [3], in experiment [4], in [5] and in [9] was “inactive” throughout.

With `O=C(O)CP(=O)(O)O`, the Potency entry in experiment [1], in [2], in experiment [3], in experiment [4], in experiment [5] and in experiment [8] was “inactive” throughout. Moreover, the Potency result in experiment [9] was “inactive”.

Regarding `CCCCN(CCO)CCCC`, the Potency result in [1], in experiment [2], in experiment [3], in [4], in experiment [5] and in experiment [8] was “inactive” in each case. Further, the Potency result in experiment [9] is “inactive”.

Take `CC(C)(C)c1cc(C(C)(C)C)c(O)c(C(C)(C)C)c1`: the Potency entry in experiment [1], in [2], in experiment [3], in experiment [4], in experiment [5] and in experiment [8] was “inactive” throughout. The Potency in [9] was 27.3 µM (active).

On to `O=C(Cl)c1cccc(C(=O)Cl)c1`, for which the Potency entry in experiment [1], in experiment [2], in [3], in experiment [4], in experiment [5] and in experiment [8] was “inactive” each time. Further, in experiment [9], the Potency result was “inactive”.

For `C=C(C)C(=O)O`, the Potency entry in experiment [1], in [2], in experiment [3], in experiment [4], in experiment [5] and in experiment [8] was “inactive” throughout. Moreover, in [9], the Potency result is “inactive”.

For the compound `CCC(C)(C)C(=O)O[C@H]1C[C@@H](C)C=C2C=C[C@H](C)[C@H](CC[C@@H]3C[C@@H](O)CC(=O)O3)[C@H]21`, the Potency result in experiment [1], in [5], in experiment [8] and in experiment [9] was “inactive” throughout. For the same compound, the Potency in [2] is 2.17 µM (active); in experiment [3], 154 nM (active); in experiment [4] it was 1.09 µM (active).

For the compound `[Cl][In]([Cl])[Cl]`, the Potency entry in [1], in experiment [2], in experiment [3], in [4], in [5] and in experiment [8] was “inactive” throughout. Moreover, in experiment [9], the Potency entry was “inactive”.
